DT40 TDP1 CPT = growth inhibition of DT40 Tdp1-/-;hTDP1 cells with camptothecin (screen for TDP1 inhibitors); chicken DT40 Tdp1-/-;hTDP1 cells + 20 nM CPT, ATP luminescence, 48 h; Potency, µM (highest dose often 46.2 µM), actives largely listed as inhibitors; 420,000 compounds, 12% hits; further: nearly all actives have a fitted effect of over 55% in size
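Chicken DT40 Tdp1-/- cells stably complemented with human TDP1 were seeded at 400 cells/well in medium containing 20 nM camptothecin, exposed to pin-transferred compounds, and grown at 37 °C for at least 48 hr. Viability was read as ATP luminescence.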
HepG2 tox = kills HepG2 cells in TGF-b inhibitor counter-screen; 410,000 compounds, 0.76% hits; HepG2 CAGA-GFP viability, ATP luminescence, 18 h; Potency, µM (titrated, usually from 46.1 µM), actives largely listed as cytotoxic
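HepG2 CAGA-GFP cells (1000/well, DMEM with 1% FBS) received compound, then TGF-beta at 500 pg/mL final, and were incubated 18 hours at 37 degrees C. Viability was read by CellTiter-Glo luminescence. Media-only wells were set as complete cell-killing and DMSO as no toxicity.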
TGFb inhibitor = TGF-b pathway inhibition; 410,000 compounds, 1.2% hits; HepG2 CAGA-GFP TGF-b/SMAD3 reporter, GFP fluorescence, 18 h; TGF-beta stimulated, 500 pg/mL final; Potency, µM (doses to about 46.1 µM), hits mostly inhibitors; further: nearly all actives have a fitted effect of over 65% in size
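Inhibition was scored as loss of TGF-beta-induced (500 pg/mL final, 18 hours, 37 degrees C) GFP in HEPG2 cells carrying a CAGA-GFP reporter, in DMEM with 1% FBS. Well GFP was summed per cell; Activity was normalised to unstimulated and stimulated DMSO wells, then concentration-response fitting.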
IL-1B inflam inh = inflammasome signaling inhibition, IL-1 beta readout; THP-1 LPS/ATP IL-1B secretion, AlphaLISA, 16 h; stronger effect = lower value; activity change, % at 57.5 µM; 360,000 compounds, 4.7% hits; AID 743279; in the data active means activity change below about -50%; inconclusive means mostly about -30% to -49%
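Secreted IL-1B measured by AlphaLISA bead assay after 16 h compound exposure of THP-1 cells; compounds (final up to 57.5 uM) added 1 h before LPS (250 ng/mL) and ATP (1.25 mM) stimulation; lower signal means less secretion.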
TDP1 inh = inhibitors of human tyrosyl-DNA phosphodiesterase TDP1; 350,000 compounds, 0.28% hits; Q9NUW8; AID 485290; recombinant TDP1, AlphaScreen DNA substrate cleavage; Potency, µM (top dose mostly 130 µM), hits mostly inhibitors; further: nearly all actives have a fitted effect of over 40% in size
Target sequence (Q9NUW8 whole entry, looked up): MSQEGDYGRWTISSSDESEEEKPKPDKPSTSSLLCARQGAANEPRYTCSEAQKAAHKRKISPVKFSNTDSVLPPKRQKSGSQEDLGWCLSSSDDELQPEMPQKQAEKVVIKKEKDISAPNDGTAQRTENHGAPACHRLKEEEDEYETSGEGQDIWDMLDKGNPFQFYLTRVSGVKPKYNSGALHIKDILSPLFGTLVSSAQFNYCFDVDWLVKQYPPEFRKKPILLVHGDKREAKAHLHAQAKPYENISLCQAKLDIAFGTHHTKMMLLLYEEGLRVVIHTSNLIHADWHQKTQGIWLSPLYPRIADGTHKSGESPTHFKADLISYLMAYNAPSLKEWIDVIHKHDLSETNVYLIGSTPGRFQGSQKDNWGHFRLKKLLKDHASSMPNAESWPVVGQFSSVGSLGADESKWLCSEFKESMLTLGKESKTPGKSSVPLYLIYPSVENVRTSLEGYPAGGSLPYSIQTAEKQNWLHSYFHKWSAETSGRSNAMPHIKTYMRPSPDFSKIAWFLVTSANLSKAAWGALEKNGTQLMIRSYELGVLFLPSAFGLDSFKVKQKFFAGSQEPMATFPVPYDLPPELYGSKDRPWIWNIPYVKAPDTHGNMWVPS
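Steps: enzyme plus compound, 15 min RT; add biotin/phosphotyrosine-FITC oligonucleotide (15 nM final), react 5 min; add donor/acceptor beads (10 ug/ml final), 10 min; read AlphaScreen. Tdp1 at 1 nM final.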
TDP1 cell noCPT = qHTS for Inhibitors of human tyrosyl-DNA phosphodiesterase 1 (TDP1): qHTS in cells in absence of CPT; DT40 Tdp1-/- hTDP1 cells, no CPT, ATP luminescence, 48 h; Potency, µM (highest dose often 46.2 µM), most hits filed as inhibitors; 420,000 compounds, 15% hits; further: nearly all actives have a fitted effect of over 55% in size
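Growth of hTDP1-complemented DT40 Tdp1-knockout cells is measured by ATP luminescence after at least 48 hr compound exposure at 37 °C, with DMSO substituting for the 20 nM CPT used in the parallel screen.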
Of the large screens only hits and unclear results are named; the others gave an inactive call. Compounds with a hit are over-represented: about 18% of the library has one in this group of screens. Unless noted, the call rests on the fitted dose curve; in most records, active means well fitted curve in the direction sought with a large enough effect; inconclusive means small, poorly fitted or top-dose-only effect, or another doubt; inactive means no such curve, though single readings can be large; an effect the other way counts as inactive or inconclusive.

COC(=O)c1c(C)[nH]c(C)c1-c1ccccc1Cl	DT40 TDP1 CPT inconclusive, TDP1 cell noCPT inconclusive
COc1ccc(OC)c(CC(=O)N2CCc3cc(OC)c(OC)cc3C2)c1	DT40 TDP1 CPT 0.13µM, TDP1 cell noCPT inconclusive (no result: TDP1 inh)
CCOc1ccc(S(=O)(=O)N(C(C)=O)c2ccc3oc(C)c(C(=O)OC)c3c2)cc1	DT40 TDP1 CPT 1.3µM, TGFb inhibitor inconclusive, TDP1 cell noCPT 0.58µM (no result: IL-1B inflam inh, TDP1 inh)
COC(=O)C1CCN(S(=O)(=O)CCNC(=O)c2ccccc2)CC1	none (no result: TDP1 inh)
COc1ccc(CCNC(=O)c2cnn(-c3ccc(F)cc3)c2C2CCN(C(=O)OC(C)(C)C)CC2)c(OC)c1	DT40 TDP1 CPT inconclusive, TGFb inhibitor inconclusive, TDP1 cell noCPT 13µM (no result: IL-1B inflam inh)
CCC(Oc1ccccc1)C(=O)Nc1cc(C(F)(F)F)ccc1N1CCOCC1 (configuration not stated)	TGFb inhibitor inconclusive (no result: TDP1 inh)
CC(C)NC(=O)N1CC[C@@]2(CCCN(C(=O)Oc3ccccc3)C2)C1	none (no result: HepG2 tox, TGFb inhibitor, IL-1B inflam inh, TDP1 inh)
Cc1cc(NC(=O)CSc2nc3c(C)ccc(C)c3cc2C#N)no1	DT40 TDP1 CPT inconclusive
Cc1cc(/C=N/Nc2ccc([N+](=O)[O-])cn2)c(C)n1-c1ccccc1	DT40 TDP1 CPT 18µM, TDP1 cell noCPT inconclusive
CCc1ccc(OCC(O)Cn2c(N3CCCCC3)nc3c2c(=O)[nH]c(=O)n3C)cc1 (configuration not stated)	DT40 TDP1 CPT inconclusive, TDP1 cell noCPT inconclusive (no result: TDP1 inh)
CN1CCn2cnc(C(=O)N[C@@H](Cc3ccccc3)C(=O)OC(C)(C)C)c2C1=O	none (no result: TDP1 inh)
CSc1cccc(NS(=O)(=O)c2ccc3c(c2)CCN3C(C)=O)c1	DT40 TDP1 CPT 9.2µM, TDP1 cell noCPT 3.7µM (no result: TDP1 inh)
O=C(Nc1ccccc1)N1CCC2(CC1)CCN(C(=O)c1csnn1)CC2	none (no result: HepG2 tox, TGFb inhibitor, IL-1B inflam inh, TDP1 inh)
CC1=C(C(=O)N(C(C)C)C(C)C)CC(CC(=O)NCCCN(C)C)C(=O)N1Cc1ccccc1 (configuration not stated)	none (no result: TDP1 inh)
COc1ccc(NC(=O)C(NS(=O)(=O)c2cccc3nsnc23)C(C)C)cc1 (configuration not stated)	none (no result: IL-1B inflam inh)
Cc1ccccc1Cn1nc(C)c(NC(=O)C2c3ccccc3Oc3ccccc32)c1C	DT40 TDP1 CPT 12µM, TDP1 cell noCPT 15µM
CCC1=C2CC[C@H]3C(=O)N(CC)C(=O)[C@H]3[C@H]2[C@@]2(C)C(=O)N(CC(=O)OC)C(=O)N2C1=O	none (no result: DT40 TDP1 CPT, HepG2 tox, TGFb inhibitor, IL-1B inflam inh, TDP1 cell noCPT)
CC(=O)OC[C@@H]1O[C@H](CCON=C(C)C)C=C[C@@H]1OC(C)=O	none (no result: DT40 TDP1 CPT, HepG2 tox, TGFb inhibitor, IL-1B inflam inh, TDP1 cell noCPT)
O=C(Nc1cc(Cl)ccc1-n1cncn1)C1CC1	none (no result: TDP1 inh)
COc1cccc(C2c3c(C)nn(-c4ccc([N+](=O)[O-])cc4)c3N=C3C(=O)Nc4ccccc4N32)c1 (configuration not stated)	DT40 TDP1 CPT 13µM, TDP1 cell noCPT 5.8µM
O=C(CCCSc1nc2ccccc2[nH]1)NC1CCCCC1	DT40 TDP1 CPT inconclusive, TDP1 cell noCPT 29µM
COc1ccc(/C=C/C(=O)c2cc(Cl)ccc2O)c(OC)c1	DT40 TDP1 CPT inconclusive, IL-1B inflam inh -100, TDP1 cell noCPT inconclusive (no result: TDP1 inh)
Cc1nn(C)c2c1c(-c1ccccc1)cc(=O)n2Cc1ccccc1C#N	DT40 TDP1 CPT 23µM, TGFb inhibitor inconclusive, TDP1 cell noCPT inconclusive (no result: IL-1B inflam inh)
CCOC(=O)N1CCN(C(=O)c2ccc3nc(SCc4ccc(F)cc4)n(C)c3c2)CC1	DT40 TDP1 CPT 23µM, IL-1B inflam inh inconclusive, TDP1 cell noCPT 21µM
